The list is not random: actives were taken first. Their share in the collection is about 0.99%.
cardiac RTF act: cardiac RTF calcium sensitization; activation, % at 7.2 µM; IANBD-labeled TnC RTF fluorescence at EC20 calcium; 0% EC20 calcium, 100% full calcium; 0.24% of 340,000 active; P19429+P45379; AID 493008;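 active means activation above the mean over all tested compounds plus 3 SD, cut at about 30% in these data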;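 further: rise in fluorescence read as greater calcium sensitivity of cardiac thin filaments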
Cardiac RTF inh: cardiac RTF calcium desensitization; inhibition, % at 7.15 µM; P19429+P45379; AID 493244; IANBD-labeled cardiac RTF, Ca2+ fluorescence; 0.12% of 340,000 active;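 active means inhibition above the mean inhibition of all tested compounds plus 3 SD, cut at about 17% in these data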;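 further: assay run at fixed EC70 calcium of 1.6 mM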
C-LANA FP: inhibitors of KSHV LANA C-terminal domain DNA binding; AID 504423; inhibition, % at 9 µM; MBP-C-LANA/FAM-LBS DNA binding, fluorescence polarization; 0.078% of 340,000 active;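 active means highest replicate inhibition at or above 60% at 9 µM, even if other replicates fall short; inactive means all replicates below 60% inhibition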;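 further: 0% = neutral control wells and 100% = 4 µM acridine orange control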
Keap1 Nrf2 FP: Keap1-Nrf2 (human) interaction inhibition; Keap1 Kelch-Nrf2 peptide fluorescence polarization, 1536-well; Q14145; 0.15% of 340,000 active; inhibition, % at 9.4 µM; in the data active means inhibition above about 12%;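 further: human Keap1 Kelch domain with fluorescein labeled Nrf2 9mer peptide probe; 0% = neutral control wells and 100% = peptide positive control; higher means more block of Keap1 binding to Nrf2 peptide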
Target sequence (Q14145 whole entry, looked up, the tested form may be a part): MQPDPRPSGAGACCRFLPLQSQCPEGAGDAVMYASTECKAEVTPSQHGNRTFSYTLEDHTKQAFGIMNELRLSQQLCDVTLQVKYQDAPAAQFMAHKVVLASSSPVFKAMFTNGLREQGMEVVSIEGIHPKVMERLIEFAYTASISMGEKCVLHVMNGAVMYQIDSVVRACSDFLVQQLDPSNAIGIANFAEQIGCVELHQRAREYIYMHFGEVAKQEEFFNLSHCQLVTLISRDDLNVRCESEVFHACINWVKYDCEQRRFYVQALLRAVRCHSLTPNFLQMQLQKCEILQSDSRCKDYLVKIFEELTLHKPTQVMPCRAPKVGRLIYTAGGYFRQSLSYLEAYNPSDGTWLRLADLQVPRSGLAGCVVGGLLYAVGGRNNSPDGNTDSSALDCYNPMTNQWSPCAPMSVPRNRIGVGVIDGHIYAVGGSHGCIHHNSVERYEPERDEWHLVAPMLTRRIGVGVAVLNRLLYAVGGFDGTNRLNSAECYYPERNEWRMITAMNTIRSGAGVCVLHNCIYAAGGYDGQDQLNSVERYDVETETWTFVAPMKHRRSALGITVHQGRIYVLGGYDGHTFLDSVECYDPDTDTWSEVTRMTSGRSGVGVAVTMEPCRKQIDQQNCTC
LANA-H2A inh: blocks KSHV LANA binding to histone H2A/H2B | cell-free LANA-H2A/H2B peptide, fluorescence polarization | inhibition, % (no concentration beside the values) | 0.6% of 320,000 active; in the data active means inhibition mostly above about 10%, no sharp cut-off; inactive means mostly below about 6.7%
* marks the source's active call; other numbers are inactive results; x = no result shown; + = active, no number; ! = not active in a repeat.

SMILES	cardiac RTF act	Cardiac RTF inh	C-LANA FP	Keap1 Nrf2 FP	LANA-H2A inh
Cc1ccc(SCc2cc(=O)[nH]c(N3CCOCC3)n2)cc1	-1	-12	1	-6	17*
COc1ccc(/C=C(\NC(=O)c2ccc(C)cc2)C(=O)NCCN2CCOCC2)cc1	-2	13	-3	2	17
COc1ccc(CCN2CCCC(CN(C)C(=O)c3ccoc3)C2)cc1 (stereo unspecified)	0	-5	-2	1	15*
CCn1cc(C(=O)OCC(=O)c2cc(C)n(-c3cccc(C(F)(F)F)c3)c2C)c(=O)c2ccc(C)nc21	2	1	-1	-4	54*
CC(=O)Nc1ccc(NC(=O)C(C)OC(=O)c2ccc(C)s2)cc1 (stereo unspecified)	0	-1	0	-1	-5
COc1cc(Cl)ccc1OCc1cc(C(=O)NC2CCc3ccccc32)no1 (stereo unspecified)	0	-2	2	-4	29*
CCN1/C(=C/c2ccc3cc(C)ccc3[n+]2CC)Sc2ccccc21	47*	-52	-74	-37	-135
CCN(C(=O)CSc1nc2ccc([N+](=O)[O-])cc2s1)C1CCS(=O)(=O)C1 (stereo unspecified)	1	14	1	-4	-6
O=C(Nc1cc([N+](=O)[O-])ccc1Cl)C1CC1	6	-8	1	-1	-4
NS(=O)(=O)c1ccc(N2N=C(c3ccccc3)CC2c2ccccc2)cc1 (stereo unspecified)	43*	-48	-2	2	3
C=CCOC(=O)c1cc(-c2ccc(/C=C3\C(=O)NC(=O)C(C#N)=C3C)o2)ccc1Cl	-12	-5	81*	3	x
O=C(Nc1cccc(OCC(=O)N2CCOCC2)c1)c1ccc(C(F)(F)F)cc1	4	-14	0	-5	1
CN1CC=C2C(C#N)=C(N)C(C#N)(C#N)[C@H](c3cccc(Cl)c3)C2C1 (stereo partly specified)	27	-34	28	4	3
CC1OC(OCC2OC(Oc3c(-c4ccc(O)cc4)oc4cc(O)cc(O)c4c3=O)C(O)C(O)C2O)C(O)C(O)C1O (stereo unspecified)	-3	-9	9	5	+
Cc1ccc2nc(N3CC(=O)Nc4ccccc43)nc(-c3ccccc3)c2c1	2	8	-1	-1	-5
Cc1cccc(C)c1NC(=O)CN(C)C(C)C(=O)NCC(=O)Nc1ccc(F)c(F)c1F (stereo unspecified)	-6	-7	1	0	187*
COc1ccc(CNC(=O)CCn2c(C)csc2=O)cc1	0	-4	-1	-2	-1
Fc1ccccc1CN1CCCCCCC1	-1	-3	0	-3	-4
O=C1NC(c2ccc(Cl)c([N+](=O)[O-])c2)Nc2ccccc21 (stereo unspecified)	4	-5	0	-7	2
Cc1ccc(S(=O)(=O)NC(C)c2ccccc2)cc1[N+](=O)[O-] (stereo unspecified)	3	2	-2	-6	7
COc1ccc(-c2sc3cc(OC)c(OC)cc3c2-c2ccc(O)cc2)cc1	-7	-6	1	0	+
CC1CCCCC1NC(=O)Cn1cc([N+](=O)[O-])ccc1=O (stereo unspecified)	-4	8	0	5	15*
COc1ccc(-n2c(O)c(/C=N/NS(=O)(=O)c3ccc(C)cc3)c3ccccc3c2=O)cc1OC	59*	-75	-12	-133	x
Cc1ccccc1CS(=O)(=O)Cc1ccc(C(=O)NCCc2ccccc2)o1	0	-5	-1	-4	15*
CCOc1cc(C2C(C#N)=C(N)OC3=C2C(=O)CC(C)(C)C3)cc([N+](=O)[O-])c1O (stereo unspecified)	-6	0	0	1	-3
SMILES	cardiac RTF act	Cardiac RTF inh	C-LANA FP	Keap1 Nrf2 FP	LANA-H2A inh
CCN(C(=O)CN1CCCc2cc(C)ccc21)c1c(N)n(Cc2ccccc2)c(=O)[nH]c1=O	16	-28	0	2	x
Cc1ccc(C(=O)NC(=S)Nn2cnnc2)cc1	6	-1	0	-2	8
Cc1nc2ccc(NC(=O)[C@@H](NC(=O)c3c(F)cccc3F)C(C)C)cc2s1	5	-4	1	-4	+
O=C(O)C1CSC(c2ccc3c(c2)OCO3)N1 (stereo unspecified)	-4	-12	0	-10	22*
O=C1CC(c2ccc(F)cc2)CC(O)=C1C=NCCN1CCNCC1 (stereo unspecified)	3	-6	1	3	17*
CCCCn1c(SCC(=O)N2CC(=O)Nc3ccccc32)nnc1-c1ccoc1C	8	-8	0	-1	-6
CC(C)N(CCn1c(SCC(=O)Nc2cccnc2Cl)nc2ccccc2c1=O)C(C)C	-4	-9	0	4	9.9*
COc1ccc(C(=O)N2CCOC2CNC(=O)C(=O)NCc2ccco2)cc1 (stereo unspecified)	2	13	-1	-3	+
Cc1ccsc1C1C=C(c2cccc(Br)c2)Nc2ncnn21 (stereo unspecified)	46*	-58	20	7	10
Cn1c(=O)c2c(nc(CN3CCN(c4ccccc4)CC3)n2CCc2ccccc2)n(C)c1=O	2	-10	1	-3	-3
CCC1CCCCN1C(=O)c1noc(C(C)C)c1[N+](=O)[O-] (stereo unspecified)	-3	-5	1	-1	x
O=C(NCCc1ccc(Cl)cc1)C1CCC(=O)N1Cc1ccccc1Cl (stereo unspecified)	2	-2	0	-1	13*
CC1CCN(C2=NC(=O)/C(=C/c3cccc(O)c3)S2)CC1	-1	-4	-1	-1	4
Oc1c(Br)cc(/C=N/n2c(-c3ccccc3)n[nH]c2=S)cc1Br	1	0	-7	-3	0
COc1ccc(-c2csc(C)n2)cc1	4	-22	-1	1	-3
COc1ccc(CCNC(=O)CC2C(=O)NCCN2CC(C)(C)C)cc1 (stereo unspecified)	1	-3	-1	-2	-1
Cc1cc(C)c(NC(=O)C2CCCN2C)c(C)c1 (stereo unspecified)	-1	-21	1	0	3
O=[N+]([O-])c1ccccc1S(=O)(=O)N(CC1CO1)c1ccccc1 (stereo unspecified)	-1	7	0	4	13*
O=C(Nc1ccccc1C(=O)N1CCCC1)c1ccc(Cl)cc1Cl	-10	-8	1	3	18*
CC(NC(=O)COc1ccccc1)C1COc2ccccc2O1 (stereo unspecified)	-5	-6	1	-3	-1
COc1ccc(S(=O)(=O)N2CCOC2CNC(=O)C(=O)NCc2ccccc2OC)cc1 (stereo unspecified)	3	-7	0	1	100*
Cc1ccc(S(=O)(=O)Nc2ccccc2C(=O)N2CCCC2)cc1	5	-16	0	-3	-6

Screening results from PubChem.
